# Assay results reported in article PMC9574860, “Chemical Toolkit for PARK7: Potent, Selective, and High-Throughput” (Journal of Medicinal Chemistry, 2022).
# About 400 (5.1%) of roughly 7,900 compounds showed an effect of 50% or more. This excerpt belongs to a sample that is enriched for strong results.
# Molecular target: Parkinson's disease protein 7 (PARK7/DJ1) (human, UniProt Q99497)
# Test: primary screen, percent inhibition; read as competition with a fluorescent probe by fluorescence polarization; higher = more effect of the substance
# Conditions: 100 µM
# In short: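 Covalent fragments at 100 μM final were incubated 2 h with 0.2 μM PARK7, then 20 nM probe JYQ-107 added for a further 2 h. Fluorescence polarization read at 480/520 nm; relative FP loss versus reference controls gave remaining enzyme activity.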
# Sequence of Parkinson's disease protein 7 (PARK7/DJ1) (Q99497 whole entry, looked up): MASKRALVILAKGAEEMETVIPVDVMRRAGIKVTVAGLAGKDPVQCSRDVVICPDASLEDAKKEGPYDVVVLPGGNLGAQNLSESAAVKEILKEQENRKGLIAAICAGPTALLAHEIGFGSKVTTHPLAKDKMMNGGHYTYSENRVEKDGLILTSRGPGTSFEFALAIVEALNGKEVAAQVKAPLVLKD
row,SMILES,Inhibition %
1,Cc1cc(SC#N)cc(C)c1NC(=O)CCl,4.28%
2,O=[N+]([O-])c1ccccc1S(=O)(=O)F,99.1%
3,N#Cc1[nH]c2ccccc2c1N,72.9%
4,CC1(C)C2CC=C(COCC3CO3)C1C2 (stereo not shown),3.87%
5,CC1(C)OB(c2c(Cl)cccc2Cl)OC1(C)C,1.49%
6,NC(=O)c1cccnc1S,4.97%
7,C#CCN(c1cnc(C#N)cn1)C1CCCC1,1.73%
8,C=CC(=O)NC(C)(C)c1cnn(C)c1,3.17%
9,Cc1cc(NS(=O)(=O)c2ccc(S(=O)(=O)F)cc2)c[nH]c1=O,92.6%
10,N#Cc1ccnc(S)c1,67%
11,O=S(=O)(F)c1nc2ccccc2s1,12.9%
12,CC(C)(C)OC(=O)N[C@@H]1CC[C@H](CS(=O)(=O)F)C1 (racemic),87.2%
13,O=S(=O)(F)c1ccccc1C(F)(F)F,11.3%
14,CCc1cccc(NC(=O)CCl)c1,14.1%
15,O=C(CCl)Nc1ccc(Br)cc1F,71.1%
16,Cn1c(=O)c2c(ncn2CCS(=O)(=O)F)n(C)c1=O,7.95%
17,N#Cc1ccc2[nH]ccc2n1,18.7%
18,O=S(=O)(F)c1ccc(S(=O)(=O)Nc2ccncc2)cc1,8.89%
19,NS(=O)(=O)c1ccc2c(c1)CCN2C(=O)CCl,83.1%
20,Cc1ccsc1-c1nnc(NC(=O)CCl)o1,10.8%
21,CC(=O)NCc1ccc(S(=O)(=O)F)cc1,32.8%
22,C=CC(=O)NCc1cc2ccccc2s1,13.3%
23,CC1(C)OB(c2ccc(C(F)C(F)(F)F)cc2)OC1(C)C (stereo not shown),3.09%
24,CC(C(=O)NC1CC1c1ccccc1)N1C(=O)CCC1=O (stereo not shown),14.1%
25,CN(C)C(=O)Oc1ccc2c(c1)OCO2,-4.08%

row,SMILES,Inhibition %
1,Cc1nn(-c2ccccc2)c(C)c1NC(=O)CCl,6.29%
2,CC(C)(C)C(=O)NCc1ccc(C(=O)CCl)s1,76.2%
3,N#Cc1ncn(CCC(=O)NCc2ccc(F)cc2)n1,7.22%
4,CCCOc1cc(C)c(C)cc1S(=O)(=O)n1ccnc1C,8.09%
5,COc1ccccc1C(C)N(C)C(=O)CCl (stereo not shown),31.5%
6,O=S(=O)(F)c1ccc(C(F)(F)F)cn1,6.36%
7,Cc1cc(C)nc(C#N)c1,9.14%
8,COc1ccc(NC(=O)CCl)cc1S(=O)(=O)N(C)C,9.41%
9,CC(c1ccc(F)c(F)c1)N(C)C(=O)CCl (stereo not shown),92.5%
10,Cc1noc(C)c1Cn1c(-c2ccccn2)noc1=O,0.962%
11,CC(c1nc2ccccc2s1)N(C)C(=O)CCl (stereo not shown),97.3%
12,Cc1ccc(NC(=O)C(C#N)=Cc2cn(C)cn2)c(C)c1,10.3%
13,O=C(NNS(=O)(=O)c1cccc(S(=O)(=O)F)c1)C1CCC1,99.9%
14,Cl.O=C(CCl)Nc1ccccn1,14.1%
15,O=C(c1cccs1)N1CCCC(S(=O)(=O)F)C1 (stereo not shown),73.5%
16,O=C(CCCl)Nc1ccc2c(c1)CCC2,4.93%
17,C=CC(=O)NC1COc2c(C)cccc2C1 (stereo not shown),10.9%
18,COc1ccc(N2CCN(C(=O)CCl)CC2)cc1,28.8%
19,Cc1nn(C)c(Cl)c1C=CC(=O)N1CCC(CN)CC1.Cl,15.7%
20,Cl.O=C(CCl)Nc1ncc[nH]1,1.78%
21,CC(=O)c1ccc(NC(=O)CCl)cc1,45.4%
22,O=C(CCCl)Nc1cccc(S(=O)(=O)N2CCCC2)c1,4.27%
23,CCc1cnccc1C(=O)N1CCCC(C2OCCO2)C1 (stereo not shown),12.5%
24,CCC1(CNS(=O)(=O)C=Cc2ccccc2)CCOCC1,6.07%
25,CC1CC(Sc2ccccc2F)C(=O)O1 (stereo not shown),-0.183%

row,SMILES,Inhibition %
1,O=C(O)c1ccc(C2OCCO2)cc1,7.82%
2,C=CC(=O)N1CCN(C(=O)c2cccc(Cl)c2)CC1,4.01%
3,O=S(=O)(F)c1ccc(S(=O)(=O)Nc2cccnc2O)cc1,8.42%
4,O=C(CCl)c1ccc2c(c1)COC2,72.7%
5,N#Cc1ccc(N2CCCC(N3CCCCCC3)C2)cn1 (stereo not shown),5.26%
6,CCOc1cc(S(=O)(=O)n2ccc(C)n2)ccc1Cl,2.71%
7,C=CC(=O)NC1CCCN(c2cccnc2)C1=O (stereo not shown),15.4%
8,O=C(CCl)C1CCCCO1 (stereo not shown),94.5%
9,Cc1nc(C#N)c(NC(=O)CSCC2CCCCO2)o1 (stereo not shown),12.5%
10,CS(=O)(=O)c1ccccc1NC(=O)CCl,11.4%
11,C=CC(=O)N1CCC12CCOC2 (stereo not shown),7.06%
12,O=C(Nc1cccc(S(=O)(=O)F)c1)C1(CF)CCC1,95.8%
13,COc1cc(S(=O)(=O)n2cccn2)ccc1F,1.65%
14,COc1ccc(F)cc1S(=O)(=O)n1ccnc1C,3.76%
15,O=C1CC(C(F)(F)F)N(C(=O)CCl)c2ccccc2N1 (stereo not shown),53%
16,CCN(Cc1ccc(Cl)s1)C(=O)CCl,9.61%
17,C=CC(=O)N1CCN(c2ccc(OC)cn2)CC1,5.59%
18,Cn1c(SC2CCOC2=O)nnc1-c1ccccc1 (stereo not shown),12.6%
19,O=S(=O)(F)c1ccc(S(=O)(=O)Nc2ccccn2)cc1,5.71%
20,O=C(CCl)NCc1ccc(N2CCOCC2)nc1,15.2%
21,C=CC(=O)N1CC(n2nc(C)nc2C)C1,9.38%
22,CC1(C)CCC(OS(C)(=O)=O)CC1,16.9%
23,CCc1nn(C)cc1NS(=O)(=O)c1cccc(S(=O)(=O)F)c1,95.4%
24,O=C(CCl)NC(=O)c1ccco1,22.8%
25,O=C(O)c1ccc(S(=O)(=O)F)c(Cl)c1,94.7%

row,SMILES,Inhibition %
1,CC(c1ccccc1)C1CO1 (stereo not shown),-0.54%
2,N#CC(=Cc1ccccc1OCC(F)(F)F)C(N)=O,22.7%
3,Cc1ccccc1N1CCN(C(=O)n2ccnc2)CC1,8.38%
4,C=CC(=O)NCCN(C)C1CCCCC1,10.8%
5,O=C(C1CCOCC1)N1CCC(S(=O)(=O)F)CC1,30.7%
6,O=C(CCl)N1CCCCCC1,14.9%
7,C=CC(=O)Nc1cnn(COC)c1,17.1%
8,C=CC(=O)NC1C2CCOC2C12CCC2 (stereo not shown),8.04%
9,O=C(CCl)NC1CCOCC1,10.5%
10,C=CC(=O)N1CCC2(CCSCC2)CC1,5.26%
11,O=C(Cc1cccc(C(F)F)c1)Nc1cccc(S(=O)(=O)F)c1,52%
12,C=CC(=O)NCC1CCCc2ccccc21 (stereo not shown),4.88%
13,O=C(N[C@H]1CC[C@@H](CS(=O)(=O)F)C1)c1cccs1 (racemic),96.8%
14,CCCc1cc(=O)[nH]c(S)n1,8.86%
15,C=CC(=O)N1CCN(C(=O)CN2C(=O)CCC2=O)CC1,6.08%
16,N#Cc1ncccc1O,23.2%
17,C=CC(=O)NCC1CCN(c2ccccc2)CC1,3.72%
18,N#CC1COCCN1C(=O)c1cccc(S(=O)(=O)F)c1 (stereo not shown),93.6%
19,N#Cc1ncn(CC(=O)N2CCc3sccc3C2)n1,10.8%
20,CC1CCCN(C(=O)C=Cc2cnc3ccccc3n2)C1 (stereo not shown),9.42%
21,C=CC(=O)N1CCN(CC(C)C)C(=O)C1C (stereo not shown),0.151%
22,O=C(NCc1ccc(Cl)cc1)n1ccnc1,-1.68%
23,CC(C)CC(=O)Nc1ccc(C(=O)CCl)cc1,3.15%
24,Cn1cnc2ccc(S(=O)(=O)F)cc21,43.4%
25,C=CC(=O)Nc1ccc2occc2c1,9.28%

row,SMILES,Inhibition %
1,C=CC(=O)Nc1cccc(C(=O)O)c1,4.88%
2,N#Cc1c(Cl)nc2sccn12,4.22%
3,CNC(=O)Oc1noc(C)c1C,84.8%
4,C=CC(=O)Nc1ccc2c(c1)CCCC(=O)N2,4.19%
5,CS(=O)(=O)OCC1(C#N)CCCCC1,8.05%
6,N#Cc1cccc(OCC(F)(F)F)n1,-0.809%
7,O=C(N[C@H]1CC[C@@H](CS(=O)(=O)F)C1)C1CCOCC1 (racemic),77.4%
8,CN(Cc1ccco1)c1ccc(C#N)nc1,25.1%
9,CC1(C)C(=O)NC1C1CCN(CC(C)(O)C(F)(F)F)CC1 (stereo not shown),6.49%
10,O=C(CCl)NCC(=O)c1ccccc1,4.23%
11,C=CC(=O)NCCc1nnc2n1CCCCC2,8.54%
12,O=C(CCl)NCc1ccc2c(c1)OCO2,14%
13,CC1CC(C)CC2(C1)NC(=O)N(CCC1OCCO1)C2=O (stereo not shown),2.2%
14,CC1(C)OB(c2cccc(OC(F)F)c2)OC1(C)C,3.49%
15,C=CC(=O)Nc1ccc2c(c1)CCC2,7.23%
16,CCNS(=O)(=O)c1ccc(B2OC(C)(C)C(C)(C)O2)c(C)c1,5.32%
17,Cl.O=C(CCl)c1ccncc1,95.3%
18,C=CC(=O)NCCc1cscn1,5.76%
19,N#Cc1nnc2ccccc2c1N,1.29%
20,Cl.O=C(CCl)N1CCN(Cc2cccs2)CC1,3.64%
21,C=CC(=O)N1CC(c2ccccc2)C1,12.4%
22,Cc1cc(C(=O)CCl)c(C)n1C1CC1,65%
23,CC1Cc2ccccc2N1C(=O)CCl (stereo not shown),8.22%
24,O=C(CCCl)N1CCN(c2ccccn2)CC1,12.9%
